Measurements taken from PubChem BioAssay (NCATS).
“And” between values parts separate entries of the source, which are not always exact repeats. Equal entries are not always repeated. Inconclusive results are not listed. Values without a mark were called inactive. The source made the active and inactive calls. Calls follow the shape of the dose curve; as a rule, active = well fitted curve in either direction with a large enough effect (not every such curve was filed as active); inconclusive = small, poorly fitted or top-dose-only effect, or another doubt; inactive = flat fitted curve, though single readings scatter.

Assay: AP1 Signaling Pathway (AID 357);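 also: ME-180 reporter cells stimulated with EGF at its EC50 level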
Details: ME-180 AP-1-bla reporter, EGF-induced, beta-lactamase ratio, 5 h; at 7.69 µM (top of the series) unless noted
Source text: NCGC Assay Overview: Activator protein-1 (AP-1), a transcription factor, plays an important role in tumor genesis by regulating genes involved in cell proliferation, differentiation, apoptosis, and angiogenesis. AP-1 activity is induced by a complex network of signaling pathways that involves extracellular signals, such as growth factors. The AP-1 protein complex formed from c-Fos and c-Jun binding to the AP-1 response element results in transcriptional activation of genes containing such elements within their promoter. Low molecular weight molecules have been discovered and developed to modulate various components of these signaling pathways, for example, MAP kinase inhibitors. However, many points of pathway modulation remain untested due to the lack of chemical probes making this signaling locus of general interest. Using a beta-lactamase reporter-gene under control of the AP-1 response element, a cell-based assay [CellSensor(TM) AP-1-bla ME-180 developed by Invitrogen Corp.] was used to measure EGF-induced signaling. Library compounds were measured for their ability to modulate positively or negatively the action of EC50 EGF on reporter gene activity. Compounds were screened in a titration series in 1536-well format. Positive and negative modulators were identified based on the AC50 values derived from the screening data.
NCGC Assay Protocol Summary: 2500 cells/5uL in Opti-MEM medium containing 0.5% dialyzed FBS, 0.1 mM NEAA, 1 mM sodium pyruvate and 10 mM HEPES was dispensed into 1536-well plates and cells were cultured at 37 degrees Celsius overnight. […] After centrifugation at 1000 rpm for 2 seconds the plates were incubated at 37 degrees Celsius for 5 hours. 1 uL of CCF4-dye mixture was added to each well. After incubated at room temperature for 2.5 hours the plates were measured on an EnVision plate reader at Excitation 405nm, Emission1=460nm and Emission 2=530nm. The %Activity was determined from the ratio of 460nm/530nm.
% is scaled to controls: 0 for no effect and ±100 for the full control effect.

Row | Structure (SMILES) | activity change, negative = inhibition
1 | COc1ccccc1-c1ccc2ncnc(NC3CC3)c2c1 | -1.03%
2 | COc1ncc2nc(-c3ccc(F)cc3)c(=O)n(Cc3cccs3)c2n1 | -5.24%
3 | COc1ccc(-c2nc3cnc(N4CCN(C)CC4)nc3n(CCC#N)c2=O)cc1 | 23.4%
4 | COc1ncc2nc(-c3ccc(F)cc3)c(=O)n(C[C@H]3CCCO3)c2n1 | 3.08%
5 | CN1CCN(c2ncc3nc(-c4ccc(Cl)cc4)c(=O)n(CCC#N)c3n2)CC1 | 130% [activator] (active)
6 | NC(N)=NC[C@@H]1COC2(CCCCC2)O1 | 13.7% [at 17.2 µM]
7 | O=c1c(-c2ccc(F)c(F)c2)nc2cncnc2n1Cc1ccc(F)cc1 | 2.91%
8 | COc1ccccc1CN1CCCC2(CCN(C(=O)c3cccc(F)c3)CC2)C1 | -7.36%
9 | CS(=O)(=O)N1CCC[C@@]2(CCN(c3ccncc3)C2)C1 | -3.38%
10 | COc1cccc(-c2cncnc2NCc2cccs2)c1 | -25%
11 | O=C(c1ccco1)N1CCC2(CCCN(c3cccc(-c4ccccc4)c3)C2)CC1 | 12.9%
12 | Cn1c(=O)c(-c2cc(F)cc(F)c2)nc2cnc(Nc3ccccc3)nc21 | -3.31%
13 | CC(=O)NCCNc1nc(-c2ccc(C(=O)N(C)C)cc2)nc2ccccc12 | 3.64%
14 | COCC(=O)N1CCC[C@@]2(CCN(Cc3cc(C(F)(F)F)cc(C(F)(F)F)c3)C2)C1 | 3.75%
15 | CC(=O)N1CCC2(CCCN(c3cccc(-c4ccccc4)c3)C2)CC1 | -12.3%
16 | COC(=O)N1CCC2(CC1)CN(c1ccccc1)C2 | -2.49%
17 | COc1ccc(C(=O)N2CCC[C@@]3(CCN(C(=O)NC(C)C)C3)C2)cc1 | -14%
18 | Cc1cnc(CNc2ncnc3ccc(-c4ccccc4C#N)cc23)cn1 | 9.76%

Row | Structure (SMILES) | activity change, negative = inhibition
19 | c1ccc(C(c2ccccc2)N2CCC3(CCNCC3)CC2)cc1 | -10.6%
20 | COc1ccccc1CN1CC[C@@]2(CCCN(C(=O)c3ccco3)C2)C1 | -2.43%
21 | COc1cccc(Nc2ncc3nc(C)c(=O)n(C[C@H]4CCCO4)c3n2)c1 | -22.6%
22 | COc1cccc(Cn2c(=O)c(-c3cc(F)cc(F)c3)nc3cnc(N4CCNCC4)nc32)c1 | 117% [activator] (active)
23 | CNc1ncnc2ccc(-c3cccc(NS(C)(=O)=O)c3)cc12 | -20.9%
24 | O=C(c1cnccn1)N1CCC[C@@]2(CCN(Cc3ccncc3)C2)C1 | -3.77%
25 | O=C(c1ccco1)N1CCC2(CCN(Cc3ccccc3)CC2)CC1 | -4.92%
26 | CC(C)NC(=O)N1CCC2(CC1)CCN(C(=O)c1cnccn1)CC2 | -0.14%
27 | O=C(c1ccco1)N1CCC2(CC1)CCN(c1ccncc1)CC2 | -14.6%
28 | Cc1noc(C)c1-c1nc(NCCN2CCOCC2)c2ccccc2n1 | -2.23%
29 | Cc1cccc(CNc2ncncc2-c2cccc(NS(C)(=O)=O)c2)c1 | -5.04%
30 | N#Cc1ccc(CN2CC[C@@]3(CCCN(C(=O)c4ccncc4)C3)C2)cc1 | -10.1%
31 | CN(C)[C@H]1C(=O)C(C(=O)NCN2CCCC2)=C(O)[C@]2(O)C(=O)C3=C(O)c4c(O)cccc4[C@@](C)(O)[C@H]3C[C@@H]12 | 4.94% [at 17.2 µM]
32 | COCC(=O)N1CCC2(CCN(Cc3cc(C(F)(F)F)cc(C(F)(F)F)c3)CC2)CC1 | 4.92%
33 | O=C(c1csnn1)N1CCC2(CCCN(c3cccc(-c4ccccc4)c3)C2)CC1 | -12.3%
34 | CNc1ncnc2ccc(-c3ccc4c(c3)OCO4)cc12 | -8.86%
35 | Cn1cc(-c2nc3cnc(OCc4ccccc4)nc3n(CCC#N)c2=O)c2ccccc21 | 3.51%
36 | Cc1noc(C)c1-c1cncnc1N1CCN(C)CC1 | 1.14%

Same assay, conditions: ME-180 AP-1-bla reporter, EGF-induced, beta-lactamase ratio, 5 h; at 17.2 µM (top of the series)

Row | Structure (SMILES) | activity change, negative = inhibition
37 | CN(C)CC[C@H](c1ccc(Br)cc1)c1ccccn1 | 0.671%
38 | CC[C@H](NC(C)C)[C@H](O)c1ccc(O)c(O)c1 | -20.6%

Same assay, conditions: ME-180 (cervical carcinoma) AP-1-bla reporter, EGF-induced, beta-lactamase ratio, 5 h; at 38 µM (top of the series)

Row | Structure (SMILES) | activity change, negative = inhibition
39 | CN(C)CC[C@H](c1ccc(Br)cc1)c1ccccn1 | 15.7% and 25.3%
40 | CC[C@H](NC(C)C)[C@H](O)c1ccc(O)c(O)c1 | -15.3%
